# LASV entry inh = inhibitors of Lassa virus binding or cell entry; Lassa virus pseudotype entry inhibition, cell reporter; Potency, µM (highest dose often 37.9 µM), inactives show at the highest dose activity change, negative = inhibition, actives largely listed as inhibitors; actives 1.2% (n = 300,000); calls by dose curve; tested in HEK293 cells; further: potency means the concentration at half of the fitted maximal effect; on the % scale 0 is the no-effect control and ±100 the full control effect; nearly all actives have a fitted effect of over 50% in size
# Pf growth 48h = inhibits P. falciparum growth in the first generation, 48 h; actives 5.9% (n = 310,000); Potency, µM (highest dose often 28.7 µM), inactives show at the top dose activity change, negative = inhibition, usual class: inhibitors; P. falciparum luciferase growth in erythrocytes, 48 h; further: potency means the concentration at half of the fitted maximal effect; on the % scale 0 is the no-effect control and ±100 the full control effect
#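 Erythrocytes infected with P. falciparum carrying an integrated firefly luciferase reporter (2% hematocrit, 0.1% parasitemia final) were exposed to compounds in RPMI 1640 with 0.5% Albumax at 37 C, 5% CO2. Growth inhibition was scored as reduced luminescence.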
# Marburg entry inh = inhibitors of Marburg virus binding or cell entry | Marburg virus pseudotyped entry inhibition, cell reporter | Potency, µM (highest dose often 37.8 µM), for inactives: top-dose activity change, negative = inhibition, most hits filed as inhibitors | actives 1.8% (n = 300,000); calls by dose curve; tested in HEK293 cells; further: potency means the concentration at half of the fitted maximal effect; on the % scale 0 is the no-effect control and ±100 the full control effect
# Cycloheximide cs = counter-screen hit for Shiga toxin inhibitors, cycloheximide. cell reporter, cycloheximide protein synthesis inhibition counterscreen. actives 12% (n = 300,000). max response, %. AID 2314; in the data active means max response mostly above about 13%, no sharp cut-off; inactive means mostly below about 14%; further: read at 38.3 µM for the half of the compounds with a filed dose; 0% is about no effect
# Shiga toxin inh = Shiga toxin inhibition. inhibition, % at 38.7 µM. Vero cells, Shiga toxin protein synthesis inhibition reporter. AID 2315. actives 9.2% (n = 290,000); in the data active means inhibition mostly above about 28%, no sharp cut-off; inactive means mostly below about 43%; further: 0% is about no effect
# Pf growth 96h = P. falciparum growth inhibition at 96 hours. P. falciparum luciferase reporter growth, 96 h. Potency, µM (doses to about 28.7 µM), without a hit: top-dose activity change, negative = inhibition, most hits filed as inhibitors. actives 6.9% (n = 320,000); further: potency means the concentration at half of the fitted maximal effect; on the % scale 0 is the no-effect control and ±100 the full control effect
#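 Readout is luminescence from an integrated firefly luciferase in P. falciparum. Red cells, 2% hematocrit and 0.05% parasitemia final, were cultured with compound through two parasite generations (96 hours) at 37 C, 5% CO2.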
# Starred values were filed as active, the others as inactive; ? = inconclusive; / = no result shown; ! = not active in a repeat; [ ] = remark or other dose. Compounds with a hit are over-represented: about 19% of the library has one in this group of screens. Unless noted, the call rests on the fitted dose curve; in most records, active means well fitted inhibition curve with a large enough effect; inconclusive means small, poorly fitted or top-dose-only effect, or another doubt; inactive means no such curve, though single readings can be large or run the other way.
SMILES,LASV entry inh,Pf growth 48h,Marburg entry inh,Cycloheximide cs,Shiga toxin inh,Pf growth 96h
COc1ccccc1N(C)S(=O)(=O)c1ccc(C(=O)N2CCCc3ccccc32)cc1,?,13µM*,?,6,-1,?
COc1ccc(CCC(=O)NCC(=O)OCc2ccccc2)cc1,/,8%,/,-6,-13,-3%
CC(=O)Nc1ccc(C(=O)OCC(=O)c2cccc([N+](=O)[O-])c2)cc1,-8%,16%,14%,3,-11,1%
O=C1CC[C@@H](C(=O)O)N1,/,?,/,/,/,13µM*!
CCn1c(=O)cc(SCC(=O)N(C)Cc2ccccc2)c2ccccc21,-2%,/,?,-6,-16,?
O=C(Nc1nnc(-c2ccccc2F)s1)C1CCCO1 (stereo not given),-26%,454%,?,39*,64*,2%
O=[N+]([O-])c1ccc(/C=N/Nc2ncc(Br)cn2)cc1,4%,16%,-3%,-3,-7,?
CCc1ccccc1Nc1nc(N)nc(COC(=O)CCC(=O)c2ccc(F)cc2)n1,10µM*,?,?,/,/,?
COc1ccc(NC(C)=O)cc1S(=O)(=O)Nc1ccccc1C(=O)NCCc1ccccc1,?,78%,-11%,44*,89*,100%
O=C(NC(C1CC1)C1CC1)C1CCC(=O)N(CCCN2CCCC2=O)C1 (stereo not given),/,-10%,/,17*,13,-21%
COc1cccc(NC(=O)CN2CCN(S(=O)(=O)c3ccc(C(C)C)cc3)CC2)c1,?,?,?,-2,-29,12µM*
COc1ccc([C@@H]2CC=C(C(=O)O)[C@H](c3ccc(Cl)cc3)N2S(=O)(=O)c2ccc(C)cc2)cc1OC,/,?,/,/,/,13µM*
Cc1ccc(OCCCCN2CCCCC2)c(C)c1,/,43%,/,0,-3,?
S=C(NCc1cccs1)Nc1cccc(Cl)c1Cl,?,25%,0%,29*,45*,-6%
Cc1ccccc1Nc1nc(N)nc(COC(=O)C2CCCCC2)n1,5%,40%,3%,71*,70*,20%
COc1cccc(CN(C)CC(O)COc2cc(Cl)ccc2Cl)c1 (stereo not given),/,10µM*,/,1,-2,?
CCOC(=O)C1=C(c2ccccc2)Nc2ncnn2C1c1ccccn1 (stereo not given),-3%,-2%,-15%,-6,-11,/
COc1ccccc1Oc1ncnc2c1cnn2-c1ccccc1,10%,83%,12%[46.1 µM],43*,117*,196%
O=C(NCC1CCCO1)/C(=C\c1ccc(Cl)cc1)NC(=O)c1ccccc1 (stereo not given),-24%,27%,?,-6,-20,0.83µM*
O=C(COC(=O)Cc1ccc(Cl)cc1)Nc1ccccc1F,1%,19%,4%[46.1 µM],5,-5,141%
Cc1ccc(-n2ncc3c2CC(C)(C)CC3NC(=O)CCc2ccncc2)cc1 (stereo not given),-9%,2%,-8%,1,-7,?
CCc1ccc(NC(=O)CN(C)S(=O)(=O)c2ccc3c(c2)c(=O)n(C)c(=O)n3C)cc1,3%[46.1 µM],/,0%[46.1 µM],/,/,/
CCOC(=O)/C(C#N)=C1\SS/C(=C(/C#N)C(=O)OCC)S1,/,7%,/,35*,50*,1%
O=C(NCc1cccnc1)c1cc(C(=O)C2CC2)c[nH]1,-15%,403%,18%[46.1 µM],-1,27,?
COc1cc(CNc2ccc(C)c(C)c2)cc(OC)c1OC,?,?,?,35,115,?
SMILES,LASV entry inh,Pf growth 48h,Marburg entry inh,Cycloheximide cs,Shiga toxin inh,Pf growth 96h
Cc1ccc(-c2ccc(CCC(=O)O)n2-c2ccc(O)cc2)cc1,5%,0%,2%,-4,-17,-7%
CCOC(=O)C1=C(c2ccccc2)NC(SCC(=O)Nc2cccc(C)c2)=C(C#N)C1c1ccco1 (stereo not given),-13%,9.3µM*,?,-3,-7,27%
Cc1cc(C(=O)COC(=O)CNC(=O)c2ccco2)c(C)n1Cc1ccco1,-1%,37%,7%,11,12,8%
COc1cc(-c2c(C#N)c(N)nc(SCc3ccncc3)c2C#N)cc(OC)c1OC,?,13µM*,?,2,-11,?
CCOC(=O)Nc1c(C)n(C)n(-c2ccccc2)c1=O,-1%,14%,-13%,2,24,/
COc1cc2c(cc1OC)C(CCc1ccccc1)=NCC2,?,0%,?,-3,3,0%
c1ccc2nc3ccccc3cc2c1,/,/,/,40*,47*,/
NNC(=O)CC1=NNC(=O)C1,11%,/,-3%,/,/,/
Cc1c(C(=O)N2CCCCC2)c(S(=O)(=O)NCc2ccc(F)cc2)c(C)n1C,-6%[46.1 µM],23%,-1%[46.1 µM],9,-4,-3%
Cc1ccc(CN(C(=O)Cn2nnc3ccccc32)C(C(=O)NCc2ccco2)c2cccs2)cc1 (stereo not given),-10%,?,?,19*,57*,5%
C=CCOc1ccc(CN(C)CC(=O)N(CC(C)C)c2c(N)n(CC(C)C)c(=O)[nH]c2=O)cc1,?,-15%,?,-2,2,/
O=C(Nc1ccc(Nc2ccccc2)cc1)c1c(Cl)cccc1Cl,-18%[46.1 µM],/,?,/,/,/
Cc1noc(C)c1-c1ccc2ncnc(NCc3cccc(C(F)(F)F)c3)c2c1,/,/,/,16,28,/
CCc1ccc(NC(=O)c2cc(-c3cccs3)on2)cc1,?,310%,?,38*,100*,-15%
Cc1ccc(C)c(S(=O)(=O)N2CCN(C(=O)Cc3ccccc3)CC2)c1,?,?,-7%[46.1 µM],/,/,-21%
CCOC1(C)OCC(=O)[C@]2(CCC3C4CCC5=CC(=O)C=CC5(C)C4C(=O)CC32C)O1 (stereo not given in full),1%,10µM*,-28%,-1,-2,?
CCN(CC)C1=C(Cl)C(=O)C(Cl)C12OCCO2 (stereo not given),4%,15µM*,?,7,-5,-6%
Cc1ccccc1NC(=O)CN1C(=O)NC(C)(CCc2ccccc2)C1=O (stereo not given),-16%,13µM*,-5%[46.1 µM],16,-3,-22%
Cc1csc(NC(=O)c2ccc(C(=O)Nc3nc(C)cs3)cc2)n1,/,?,/,7,-6,?
